Results as given in PubChem BioAssay (Tox21).
Results filed as inconclusive are left out. Active and inactive are the calls of the source. Unless noted, calls come from the whole dose curve; as a rule, active = well fitted curve in the direction sought with a large enough effect in the repeat runs; inconclusive = weak or mixed curves; inactive = no such curve, though single readings can be large; an effect the other way counts as inactive or inconclusive.

What was measured:
[1] = qHTS assay to identify small molecule agonists of the peroxisome proliferator-activated receptor delta (PPARd) signaling pathway - cell viability counter screen (AID 743211); note: nearly all actives have a fitted effect of over 55% in size
How it was run: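 Viability of GeneBLAzer PPARd UAS-bla HEK293H cells was assessed after 17 h compound incubation at 37C, using CellTiter-Glo reagent added after the reporter read and luminescence recorded 30 min later.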

[2] = target: Peroxisome proliferator-activated receptor delta (Homo sapiens) (UniProt Q03181); experiment: qHTS assay to identify small molecule agonists of the peroxisome proliferator-activated receptor delta (PPARd) signaling pathway (AID 743212; calls by dose curve)
How it was run: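 A PPARd-bla HEK293H line with beta-lactamase under an Upstream Activator Sequence is treated with compounds at 37 C. Substrate loading for 2 h at room temperature precedes the fluorescence measurement.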

[3] = qHTS assay to identify small molecule antagonists of the peroxisome proliferator-activated receptor delta (PPARd) signaling pathway - cell viability counter screen (AID 743213); note: nearly all actives have a fitted effect of over 50% in size
How it was run: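 HEK293H PPARd UAS-bla cells, 5 h pre-incubation, compound + L165041 300 nM final, 17 h 37 C; B/G FRET substrate 2 h RT; then CellTiter-Glo 30 min RT, luminescence.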

[4] = target: Peroxisome proliferator-activated receptor delta (Homo sapiens) (UniProt Q03181); experiment: qHTS assay to identify small molecule antagonists of the peroxisome proliferator-activated receptor delta (PPARd) signaling pathway (AID 743215; active = well fitted inhibition curve with a large enough effect in the signal ratio in the repeat runs, not every such curve was filed as active; the % refers to the signal ratio;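 note: cells stimulated with agonist L165041 at 300 nM final during compound exposure; series mostly up to about 62 µM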)
How it was run: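 Antagonist-mode beta-lactamase reporter screen: HEK293H cells with UAS-bla under PPARd control, stimulated by 300 nM L165041 (final) alongside test compound for 17 h at 37 C, then FRET fluorescence after 2 h substrate incubation.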

[5] = qHTS assay to identify small molecule agonists of the farnesoid-X-receptor (FXR) signaling pathway - cell viability counter screen (AID 743218); note: nearly all actives have a fitted effect of over 45% in size
How it was run: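 In GeneBLAzer FXR-UAS-bla HEK 293T cells, compounds act for 16 h at 37 C. Cell viability is then scored in the reporter wells by CellTiter-Glo, 30 min at RT, luminescence.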

[6] = qHTS assay to identify small molecule antagonists of the farnesoid-X-receptor (FXR) signaling pathway - cell viability counter screen (AID 743221; active = well fitted cell-killing curve with a large enough effect in the repeat runs, not every such curve was filed as active; note: nearly all actives have a fitted effect of over 50% in size)
How it was run: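 Quantitative HTS of the Tox21 10K library run in parallel with the beta-lactamase reporter read. HEK 293T cells carrying a UAS-driven bla reporter got compound and 50 uM CDCA (final) for 16 h; ATP-based luminescence followed.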

[7] = target: Vitamin D3 receptor (Homo sapiens) (UniProt P11473); experiment: qHTS assay to identify small molecule agonists of the vitamin D receptor (VDR) signaling pathway (AID 743222; calls by dose curve)
How it was run: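 Agonist activity measured in VDR-bla reporter cells. Exposure 16 h, 37C, 5% CO2; detection by B/G FRET substrate, 2 h RT.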

[8] = target: Vitamin D3 receptor (Homo sapiens) (UniProt P11473); experiment: qHTS assay to identify small molecule antagonists of the vitamin D receptor (VDR) signaling pathway (AID 743223; active = well fitted inhibition curve with a large enough effect in the signal ratio in the repeat runs, not every such curve was filed as active; the % refers to the signal ratio)
How it was run: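 Fluorescence from LiveBLAzer B/G FRET substrate, read after 2 h at room temperature, reflects beta-lactamase reporter activity in VDR-bla cells treated 16 h at 37C with compounds and agonist 1alpha,25-dihydroxyvitamin D3 (3 nM final).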

[9] = qHTS assay to identify small molecule agonists of the vitamin D receptor (VDR) signaling pathway - cell viability counter screen (AID 743224); note: series mostly up to about 63 µM; nearly all actives have a fitted effect of over 50% in size
How it was run: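 VDR-bla cell line, quantitative HTS format; 16 h compound incubation (37C, 5% CO2); ATP-based CellTiter-Glo luminescence measured in the reporter assay wells.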

[10] = qHTS assay to identify small molecule antagonists of the vitamin D receptor (VDR) signaling pathway - cell viability counter screen (AID 743225); note: nearly all actives have a fitted effect of over 50% in size
How it was run: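 Cells (VDR-UAS-bla HEK 293T) are plated, rested 4 h at 37C, dosed with compound and 3 nM final 1-alpha,25-dihydroxy vitamin D3, and incubated 16 h. Viability is taken from CellTiter-Glo luminescence in the reporter wells.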

[11] = qHTS assay to identify small molecule agonists of the NFkB signaling pathway (AID 1159509; active = well fitted curve in the direction sought with a large enough effect in the signal ratio in the repeat runs, not every such curve was filed as active; the % refers to the signal ratio; note: series mostly up to about 61 µM)
How it was run: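 ME-180 NFkB-bla, 2,000 cells/well, overnight plating; cpd pinned in DMSO, 5 h 37 C; B/G FRET substrate 1.5 h RT; ex 405, em 460/530 nm.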

[12] = qHTS assay to identify small molecule agonists of the NFkB signaling pathway - cell viability counter screen (AID 1159515; calls by dose curve; note: series mostly up to about 61 µM; nearly all actives have a fitted effect of over 55% in size)
How it was run: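 Viability in NFkB-bla ME-180 cells was measured by CellTiter-Glo luminescence, 30 min room temperature, in wells already treated 5 hr with compounds and read for reporter FRET.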

[13] = qHTS assay to identify small molecule agonists of the endoplasmic reticulum stress response signaling pathway (AID 1159516; active = well fitted activation curve with a large enough effect in the signal ratio in the repeat runs, not every such curve was filed as active; the % refers to the signal ratio)
How it was run: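 ER stress element reporter (bla) in HeLa. 1,500 cells/well, overnight attachment; 5 hr compound; 2 hr RT substrate; dual-emission fluorescence.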

[14] = qHTS assay to identify small molecule agonists of the endoplasmic reticulum stress response signaling pathway - cell viability counter screen (AID 1159517; calls by dose curve)
How it was run: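 CellTiter-Glo was added to wells already read for beta-lactamase FRET, and luminescence was recorded 30 min later. Cells: ESRE-bla HeLa, 1,500 per well, compound exposure 5 hr at 37 C.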

[15] = qHTS assay to identify small molecule antagonists of the retinoid-related orphan receptor gamma (ROR-gamma) signaling pathway - cell viability counter screen (AID 1159520); note: nearly all actives have a fitted effect of over 50% in size
How it was run: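 Tet-on ROR gamma CHO cells (1,000/well) were plated 4 hr, given compounds in DMSO for 2 hr at 37 C, then induced with 1 uM final doxycycline for 16 hr. Viability was read as ATP by CellTiter-Glo luminescence after 30 min.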

[16] = target: Nuclear receptor ROR-gamma (Homo sapiens) (UniProt P51449); experiment: qHTS assay to identify small molecule antagonists of the retinoid-related orphan receptor gamma (ROR-gamma) signaling pathway (AID 1159521)
How it was run: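 RORγ antagonism is scored from reduced reporter luminescence in Tet-on CHO cells. Induction used 1 uM final doxycycline hyclate for 16 h at 37 C, following a 2 h compound exposure.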

[17] = qHTS assay to identify small molecule agonists of the AP-1 signaling pathway - cell viability counter screen (AID 1159525; calls by dose curve; note: nearly all actives have a fitted effect of over 55% in size)
How it was run: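 ME-180 AP-1-bla, 2500 cells/well, Opti-MEM + 0.5% dialyzed FBS; overnight 37 °C; cpd 15-pt titration, 5 h 37 °C; CellTiter-Glo 30 min RT; luminescence read; normalised to TOAB and DMSO controls.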

[18] = qHTS assay to identify small molecule agonists of the AP-1 signaling pathway (AID 1159526; calls by dose curve)
[19] = target: Bile acid receptor (Homo sapiens) (UniProt Q96RI1); experiment: qHTS assay to identify small molecule antagonists of the farnesoid-X-receptor (FXR) signaling pathway (AID 743217; active = well fitted inhibition curve with a large enough effect in the signal ratio in the repeat runs, not every such curve was filed as active; the % refers to the signal ratio)
How it was run: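 Beta-lactamase reporter under UAS control in HEK 293T cells; compound exposure 16 h at 37 °C in the presence of chenodeoxycholic acid (50 uM final); signal from B/G FRET substrate after 2 h at room temperature.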

[20] = target: Bile acid receptor (Homo sapiens) (UniProt Q96RI1); experiment: qHTS assay to identify small molecule agonists of the farnesoid-X-receptor (FXR) signaling pathway (AID 743220; active = well fitted activation curve with a large enough effect in the signal ratio in the repeat runs, not every such curve was filed as active; the % refers to the signal ratio)
How it was run: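 Beta-lactamase reporter under UAS control in GeneBLAzer FXR HEK 293T cells (5000/well) measured with LiveBLAzer FRET substrate after 2 h at room temperature. Compound exposure lasted 16 h at 37C.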

Measured: Potency

Chain of Peroxisome proliferator-activated receptor delta (Homo sapiens) (Q03181 whole entry, looked up): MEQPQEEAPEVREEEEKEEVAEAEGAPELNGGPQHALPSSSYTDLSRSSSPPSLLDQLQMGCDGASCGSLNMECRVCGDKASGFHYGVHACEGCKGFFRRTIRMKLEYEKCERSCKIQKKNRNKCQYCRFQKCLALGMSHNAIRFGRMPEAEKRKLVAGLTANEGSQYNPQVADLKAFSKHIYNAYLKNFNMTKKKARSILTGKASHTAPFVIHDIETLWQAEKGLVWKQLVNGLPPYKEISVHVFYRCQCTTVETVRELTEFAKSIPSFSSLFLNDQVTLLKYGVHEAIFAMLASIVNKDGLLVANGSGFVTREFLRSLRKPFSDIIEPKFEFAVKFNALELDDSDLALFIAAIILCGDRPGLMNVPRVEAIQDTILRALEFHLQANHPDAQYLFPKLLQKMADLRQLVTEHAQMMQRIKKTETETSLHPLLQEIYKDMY
Chain of Bile acid receptor (Homo sapiens) (Q96RI1 whole entry, looked up): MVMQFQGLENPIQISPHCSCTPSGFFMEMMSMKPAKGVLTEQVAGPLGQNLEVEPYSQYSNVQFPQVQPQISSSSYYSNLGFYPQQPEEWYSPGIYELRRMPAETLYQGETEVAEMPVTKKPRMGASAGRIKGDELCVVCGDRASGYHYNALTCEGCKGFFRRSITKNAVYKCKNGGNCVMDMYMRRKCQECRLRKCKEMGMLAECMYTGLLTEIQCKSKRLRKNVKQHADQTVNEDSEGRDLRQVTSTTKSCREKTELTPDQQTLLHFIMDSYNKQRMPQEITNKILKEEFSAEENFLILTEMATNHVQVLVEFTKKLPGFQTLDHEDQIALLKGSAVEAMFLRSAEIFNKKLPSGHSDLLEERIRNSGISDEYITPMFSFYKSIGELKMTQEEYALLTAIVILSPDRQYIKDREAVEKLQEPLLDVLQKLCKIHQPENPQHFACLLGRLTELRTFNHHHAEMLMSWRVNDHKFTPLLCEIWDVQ
Chain of Vitamin D3 receptor (Homo sapiens) (P11473 whole entry, looked up): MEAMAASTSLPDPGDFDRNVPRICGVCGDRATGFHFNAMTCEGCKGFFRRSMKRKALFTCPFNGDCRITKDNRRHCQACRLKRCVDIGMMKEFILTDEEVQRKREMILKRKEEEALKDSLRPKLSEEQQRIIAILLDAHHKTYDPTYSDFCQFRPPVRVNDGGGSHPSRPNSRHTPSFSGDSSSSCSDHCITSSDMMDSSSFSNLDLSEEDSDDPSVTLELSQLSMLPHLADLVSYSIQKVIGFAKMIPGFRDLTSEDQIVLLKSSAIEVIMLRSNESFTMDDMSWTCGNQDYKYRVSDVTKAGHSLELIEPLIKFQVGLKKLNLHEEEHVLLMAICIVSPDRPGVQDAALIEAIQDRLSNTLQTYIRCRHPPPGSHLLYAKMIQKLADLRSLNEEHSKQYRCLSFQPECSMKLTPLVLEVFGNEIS

CC(=O)OCc1ccco1
inactive: [1] | [2] | [3] | [4] | [5] | [6] | [7] | [8] | [9] | [10] | [11] | [12] | [13] | [14] | [15] | [16] | [17] | [18]

COC(=O)c1cccnc1
inactive: [1] | [2] | [3] | [4] | [5] | [6] | [7] | [8] | [9] | [10] | [11] | [12] | [13] | [14] | [15] | [16] | [17] | [18]

C=C(C)CNCC
inactive: [1] | [2] | [4] | [5] | [6] | [7] | [8] | [9] | [10] | [11] | [12] | [13] | [14] | [15] | [16] | [17] | [18]

CCNc1ccccc1
inactive: [1] | [2] | [4] | [19] | [5] | [20] | [6] | [7] | [8] | [9] | [10] | [11] | [12] | [13] | [14] | [15] | [16] | [17] | [18]

CC(C)(C)c1cc(Cc2cc(C(C)(C)C)c(O)c(C(C)(C)C)c2)cc(C(C)(C)C)c1O
inactive: [1] | [2] | [4] | [19] | [5] | [20] | [6] | [7] | [8] | [9] | [10] | [11] | [12] | [13] | [14] | [15] | [16] | [17] | [18]

COCCCN
inactive: [1] | [2] | [3] | [4] | [5] | [6] | [7] | [9] | [10] | [11] | [12] | [13] | [14] | [15] | [16] | [17] | [18]

COc1ccc(N)c(C)c1
inactive: [1] | [2] | [4] | [19] | [5] | [20] | [6] | [7] | [8] | [9] | [10] | [11] | [12] | [13] | [14] | [15] | [16] | [17] | [18]

CCCCCCCCCCCCCCCC(=O)OC(C)C
inactive: [1] | [2] | [3] | [4] | [5] | [6] | [7] | [8] | [9] | [10] | [11] | [12] | [13] | [14] | [15] | [16] | [17] | [18]

Cc1ccc(C(C)C)c(O)c1
inactive: [1] | [2] | [3] | [4] | [5] | [6] | [7] | [8] | [10] | [11] | [12] | [13] | [14] | [15] | [16] | [17] | [18]

CN(C)c1ccc(Cc2ccc(N(C)C)cc2)cc1
inactive: [1] | [2] | [4] | [19] | [5] | [20] | [6] | [7] | [8] | [9] | [10] | [11] | [12] | [13] | [14] | [15] | [16] | [17] | [18]

COc1ccc(C)cc1N
inactive: [1] | [2] | [3] | [4] | [5] | [6] | [7] | [8] | [9] | [10] | [11] | [12] | [13] | [14] | [15] | [16] | [17] | [18]

CCCCCCCCCCCC(=O)OC
inactive: [1] | [2] | [4] | [19] | [5] | [20] | [6] | [7] | [8] | [9] | [10] | [11] | [12] | [13] | [14] | [15] | [16] | [17] | [18]

CC(=O)CC(C)(C)O
inactive: [1] | [2] | [4] | [19] | [5] | [20] | [7] | [8] | [9] | [10] | [11] | [12] | [13] | [14] | [15] | [16] | [17] | [18]

CCCCCC(=O)O
inactive: [1] | [2] | [3] | [4] | [5] | [6] | [7] | [8] | [9] | [10] | [11] | [12] | [13] | [14] | [15] | [16] | [17] | [18]

O=C(O)c1ccc(C(=O)O)c(C(=O)O)c1
inactive: [1] | [2] | [3] | [4] | [5] | [6] | [9] | [10] | [11] | [12] | [13] | [14] | [15] | [16] | [17] | [18]

C=CCc1ccc(OC)c(OC)c1
inactive: [1] | [2] | [3] | [19] | [5] | [20] | [6] | [7] | [9] | [10] | [11] | [12] | [13] | [14] | [15] | [16] | [17] | [18]

CC(=O)OC1CC(C)OC(C)O1 (stereo not given)
inactive: [1] | [2] | [4] | [19] | [5] | [20] | [6] | [9] | [10] | [11] | [12] | [13] | [14] | [15] | [16] | [17] | [18]
